In PubChem BioAssay (NCATS):
Results filed as inconclusive are left out. The source made the active and inactive calls. Unless noted, calls follow the shape of the dose curve; as a rule, active = well fitted curve in either direction with a large enough effect (not every such curve was filed as active); inconclusive = small, poorly fitted or top-dose-only effect, or another doubt; inactive = flat fitted curve, though single readings scatter.

Assays:
[1] = AP1 Signaling Pathway (AID 357); conditions: ME-180 AP-1-bla reporter, EGF-induced, beta-lactamase ratio, 5 h; at 17.2 µM (top of the series) unless noted;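 also: ME-180 reporter cells stimulated with EGF at its EC50 level; % is scaled to controls: 0 for no effect and ±100 for the full control effect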
Outline: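 First, ME-180 AP-1-bla cells were cultured overnight at 37 °C in low-serum Opti-MEM. Next, titrated compounds with EC50 EGF were incubated 5 hours. Finally, CCF4 was added for 2.5 hours and the 460/530 nm ratio recorded.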

[2] = NFAT Signaling Pathway (AID 444); conditions: Jurkat NFAT-bla M1, carbachol, beta-lactamase ratio, 5 h; at 17.2 µM (top of the series) unless noted;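 also: carbachol stimulus at about its EC50 of 1 µM final; % is scaled to controls: 0 for no effect and ±100 for the full control effect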
Outline: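 Jurkat cells carrying an NFAT-driven β-lactamase reporter and co-transfected muscarinic M1 receptor were treated with compound plus carbachol (1 uM final, an EC50 level) for 5 h at 37 °C. CCF4 loading followed for 1 h at RT; 460/530 nm ratio gave %activity.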

[3] = Stat Signaling Pathway (AID 446); conditions: ME-180 (cervical carcinoma) SIE beta-lactamase reporter, IL-6 stimulated, 5 h; at 17.2 µM (top of the series) unless noted;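 also: ME-180 cervical cancer cells given 40 pM IL-6 alongside compound; SIE-controlled beta-lactamase reporter measured as 460/530 nm FRET emission ratio; % is scaled to controls: 0 for no effect and ±100 for the full control effect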
Outline: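 IL-6/STAT signaling read in ME-180 cells via an SIE beta-lactamase reporter. Stimulus was 40 pM IL-6 (its AC50) for 5 hrs, so both activation and inhibition register.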

[4] = molecular target: Glucocorticoid receptor (Homo sapiens) (UniProt P04150); experiment: GR-GFP Redistribution (AID 450;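 active = compounds whose dose series gives a full or clear partial fitted curve of increased nuclear translocation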; also: potency is read from the fitted curve at half-maximal effect)
Glucocorticoid receptor (Homo sapiens), sequence (P04150 whole entry, looked up): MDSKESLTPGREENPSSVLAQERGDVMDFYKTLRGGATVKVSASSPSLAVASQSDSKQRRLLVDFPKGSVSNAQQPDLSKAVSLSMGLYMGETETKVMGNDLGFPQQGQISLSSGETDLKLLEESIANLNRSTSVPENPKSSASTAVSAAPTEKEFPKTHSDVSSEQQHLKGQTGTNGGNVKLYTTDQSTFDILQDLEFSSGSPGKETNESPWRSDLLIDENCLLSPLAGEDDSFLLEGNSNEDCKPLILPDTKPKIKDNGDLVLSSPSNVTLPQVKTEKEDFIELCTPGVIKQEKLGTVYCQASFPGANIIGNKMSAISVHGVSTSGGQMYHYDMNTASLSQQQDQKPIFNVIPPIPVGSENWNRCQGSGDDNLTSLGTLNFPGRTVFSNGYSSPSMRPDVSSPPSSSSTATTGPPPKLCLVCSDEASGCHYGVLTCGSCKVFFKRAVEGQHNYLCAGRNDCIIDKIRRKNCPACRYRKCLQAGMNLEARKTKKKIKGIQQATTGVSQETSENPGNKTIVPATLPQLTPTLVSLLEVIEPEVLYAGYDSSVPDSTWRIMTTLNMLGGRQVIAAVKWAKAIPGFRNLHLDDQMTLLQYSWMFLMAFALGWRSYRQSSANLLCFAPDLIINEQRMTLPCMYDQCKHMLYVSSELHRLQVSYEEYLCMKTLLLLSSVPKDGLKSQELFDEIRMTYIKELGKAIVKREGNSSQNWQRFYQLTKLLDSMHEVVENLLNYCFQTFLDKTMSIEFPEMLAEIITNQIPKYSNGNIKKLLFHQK

O=C(c1ccc(N2C(=O)C3CC=C(Cl)CC3C2=O)cc1)N1CCCCC1 (stereo unspecified)
inactive: activity change, negative = inhibition [1] -18.4% | activity change, negative = inhibition [2] 13% | activity, negative = inhibition [3] -8.18% | Potency [4] > 20.6 µM

O=c1c(-c2ccc(Cl)cc2)[n+]([O-])c2ccccc2n1O
inactive: activity change, negative = inhibition [1] -1.42% | activity change, negative = inhibition [2] -15.3% | activity, negative = inhibition [3] -2.31% | Potency [4] > 20.6 µM

O=S(=O)(c1ccccc1)N1CCC(N2CCN(c3ccccc3)CC2)CC1
inactive: activity change, negative = inhibition [1] -9.33% | activity change, negative = inhibition [2] 6.66% | activity, negative = inhibition [3] 5.78% | Potency [4] > 20.6 µM

COc1ccccc1Cn1c2nc3ccccc3nc2c2c(=O)n(CC(C)C)cnc21
inactive: activity change, negative = inhibition [1] -14.3% | activity change, negative = inhibition [2] 4.7% | activity, negative = inhibition [3] -12.8% | Potency [4] > 20.6 µM

CC(=O)N=C(N)Sc1nc2ccccc2[nH]1
inactive: activity change, negative = inhibition [1] 12.8% | activity change, negative = inhibition [2] -12.3% | activity, negative = inhibition [3] 1.5% | Potency [4] > 20.6 µM

CCc1cc(=O)oc2cc(C)c(CN3CCCC(C)C3)c(O)c12 (stereo unspecified)
inactive: activity change, negative = inhibition [1] 1.74% | activity change, negative = inhibition [2] -12.2% | activity, negative = inhibition [3] -15.7% | Potency [4] > 20.6 µM

C=CCOc1ccc(/C(O)=C2/C(=O)C(=O)N(CCCN3CCOCC3)C2c2ccc(OC)cc2)cc1 (stereo unspecified)
inactive: activity change, negative = inhibition [1] -6.96% | activity change, negative = inhibition [2] 8.61% | activity, negative = inhibition [3] -4.29% | Potency [4] > 20.6 µM

Cc1ccc2[nH]c3c(N4CCOCC4)ncnc3c2c1
inactive: activity change, negative = inhibition [1] -7.05% | activity change, negative = inhibition [2] 18.4% | activity, negative = inhibition [3] -10.6% | Potency [4] > 20.6 µM

COc1cc(C2Nc3cccc4cccc(c34)N2)cc(OC)c1OC(C)=O
inactive: activity change, negative = inhibition [1] 19.9% | activity change, negative = inhibition [2] 3.51% | activity, negative = inhibition [3] 9.71% | Potency [4] > 20.6 µM

Nc1cccc(C(=O)O)c1
inactive: activity change, negative = inhibition [1] 8.42% | activity change, negative = inhibition [2] 20.2% | activity, negative = inhibition [3] 4.89% | Potency [4] > 20.6 µM

CCOC(=O)c1ccc(CC2S/C(=C(\C#N)C(C)=O)NC2=O)cc1 (stereo unspecified)
inactive: activity change, negative = inhibition [1] -24.1% | activity change, negative = inhibition [2] 13.3% | activity, negative = inhibition [3] -21.4% | Potency [4] > 20.6 µM

CCOC(=O)C(C(=O)OCC)N(C#N)c1nc(SC)nc(N(C)C)n1
inactive: activity change, negative = inhibition [1] -8.06% | activity change, negative = inhibition [2] -23.5% | activity, negative = inhibition [3] -8.92% | Potency [4] > 20.6 µM

O=S(=O)(N[C@@H]1C[C@H]2CC[C@@H]1C2)c1cccs1
inactive: activity change, negative = inhibition [1] -5.92% | activity change, negative = inhibition [2] -11.3% | activity, negative = inhibition [3] -0.621% | Potency [4] > 20.6 µM

COC(=O)c1cc(S(=O)(=O)N2CCOCC2)c(N2CCOCC2)cc1N1CCOCC1
inactive: activity change, negative = inhibition [1] -1.61% | activity change, negative = inhibition [2] 5.16% | activity, negative = inhibition [3] 5.81% | Potency [4] > 20.6 µM

CCCCNc1nc2c(c(=O)n(C)c(=O)n2C)n1Cc1cccc(OC)c1
inactive: activity change, negative = inhibition [1] -11.7% | activity change, negative = inhibition [2] 2.13% | activity, negative = inhibition [3] -17% | Potency [4] > 20.6 µM

N/C(=N\c1nc2ccccc2o1)NC(=O)c1ccccc1NC(=O)c1ccccc1
inactive: activity change, negative = inhibition [1] 14.1% | activity change, negative = inhibition [2] -14.2% | activity, negative = inhibition [3] -27.8% | Potency [4] > 20.6 µM

CCOC(=O)c1ccc(-n2c(=O)[nH]c3ccccc3c2=O)cc1
inactive: activity change, negative = inhibition [1] 3.86% | activity change, negative = inhibition [2] 6.82% | activity, negative = inhibition [3] 2.95% | Potency [4] > 20.6 µM

Cc1ccc(C2/C(=C(\O)c3cnn(-c4ccccc4)c3C)C(=O)C(=O)N2CCN(C)C)o1 (stereo unspecified)
inactive: activity change, negative = inhibition [1] -6.2% | activity change, negative = inhibition [2] -12.1% | activity, negative = inhibition [3] 4.22% | Potency [4] > 20.6 µM

COc1cccc(C2/C(=C(\O)c3ccc4c(c3)OCCO4)C(=O)C(=O)N2CCN(C)C)c1 (stereo unspecified)
inactive: activity change, negative = inhibition [1] -3.08% | activity change, negative = inhibition [2] 2.4% | activity, negative = inhibition [3] 9.63% | Potency [4] > 20.6 µM
